Values without a mark were called inactive. Active and inactive are the calls of the source. How the calls were made is not given here.
assay: Biochemical counterscreen for C difficile toxins, absence of UDPG, inhibitor dose response (AID 720650); details: series mostly up to 19.5 µM; activity change, negative = inhibition: at the top concentration

| Compound | activity change, negative = inhibition | AC50 |
| --- | --- | --- |
| Cc1nc(S(=O)(=O)N(C)Cc2ccccc2)c(C#N)c(C)c1Cl | -9.25% |  |
| O=C(Nc1ccc(O)cc1)/C(=C\c1ccncc1)NC(=O)c1ccccc1 |  | 11.8 µM (active) |
| Cc1nc2[nH]c(=S)[nH]c2c(=O)[nH]1 |  | > 39 µM |
| O=C(NC(=S)Nc1ccc(N2CCOCC2)cc1)c1ccccc1 | -9.02% |  |
| CC1CCCN(C(=S)Nc2ccc(F)cc2)C1 (centres undefined) | -12.2% |  |
| Cc1ccc(C)c2nc(Cl)c(C3NC(=O)c4ccccc4N3)cc12 (centres undefined) | -4.37% |  |
| COc1ccc(NC2CCCN(C(=O)CN3CCOC3=O)C2)cc1OC (centres undefined) | -10.4% |  |
| O=C(Nc1ccc(O)cc1)c1ccc2c(c1)C(=O)N(Cc1ccco1)C2=O |  | 9.58 µM (active) |
| O=S(=O)(NC1CCCCCCC1)c1ccc(F)cc1 | -9.37% |  |
| Cc1cc2c(cc1S(=O)(=O)N(C)c1ccccc1)NC(=O)CO2 | -3.43% |  |
| COc1ccc(C=C2CCC3C(=O)CCCC3(C)C2=O)cc1 (centres undefined) | -3.53% |  |
| O=C(O)c1ccccc1NC(=O)N1C[C@H]2C[C@@H](C1)c1cccc(=O)n1C2 | -18.8% |  |
| Nc1ccc(N=Nc2ccc(O)cc2)c(N)n1 |  | 7.86 µM (active) |
| COc1cc2oc3ccc(C#Cc4ccccn4)cc3c(=O)c2cc1OC | -8.45% |  |
| CC(C)Cc1[nH]c(=O)c(C#N)c2c1CCCC2 | 6.43% |  |
| Cc1ccc(NC(=O)C2OCCc3ccccc32)cc1C (centres undefined) | 1.44% |  |
| Cn1c(SCC(=O)c2cc3ccccc3o2)nnc1-c1ccccc1 | -12.4% |  |
| CC(=O)N1CC[C@@H]2[C@@H](CO)N(C)c3ccc(-c4ccccc4)cc3[C@@H]21 |  | 7.4 µM (active) |
| COc1ccc(NC(=O)Nc2nc(C)cc(C)n2)c(OC)c1 | -12.3% |  |

Source: PubChem BioAssay AID720650 (Broad Institute, 2013)
